Data on 40 molecules can be found in PubChem BioAssay (NCATS).

A number with no mark means an inactive call. Unless noted, calls come from the whole dose curve; as a rule, active = well fitted curve in either direction with a large enough effect (not every such curve was filed as active); inconclusive = small, poorly fitted or top-dose-only effect, or another doubt; inactive = flat fitted curve, though single readings scatter. Inconclusive results are not listed.

Sequence of Lysosomal acid glucosylceramidase (Homo sapiens) (P04062 whole entry, looked up): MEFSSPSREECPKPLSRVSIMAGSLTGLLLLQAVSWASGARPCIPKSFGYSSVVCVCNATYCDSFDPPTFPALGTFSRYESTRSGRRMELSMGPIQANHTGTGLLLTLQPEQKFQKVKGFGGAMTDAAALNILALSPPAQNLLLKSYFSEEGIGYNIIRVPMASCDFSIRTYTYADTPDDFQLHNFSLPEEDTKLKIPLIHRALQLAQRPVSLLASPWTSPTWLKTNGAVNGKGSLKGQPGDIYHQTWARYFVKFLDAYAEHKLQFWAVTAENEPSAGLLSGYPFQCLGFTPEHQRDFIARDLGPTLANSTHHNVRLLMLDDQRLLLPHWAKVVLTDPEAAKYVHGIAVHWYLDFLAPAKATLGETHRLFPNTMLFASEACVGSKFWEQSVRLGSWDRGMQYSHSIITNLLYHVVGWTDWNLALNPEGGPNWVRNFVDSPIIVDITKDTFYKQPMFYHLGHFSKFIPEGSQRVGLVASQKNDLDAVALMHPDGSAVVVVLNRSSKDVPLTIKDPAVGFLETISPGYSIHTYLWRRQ

The target of one assay is Lysosomal acid glucosylceramidase (Homo sapiens) (UniProt P04062). Kind of assay: Glucocerebrosidase-p2 (AID 348; in the data active = potency below about 10 µM; note: potency is the fitted concentration of half-maximal effect). Particulars: purified GBA, blue fluorogenic substrate, 40 min. The method, boiled down:
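Compounds titrated from 0.6 nM upwards against 0.2 nM enzyme in pH 5.9 citric acid/KH2PO4, taurocholate, tween-20; blue fluorogenic substrate 80 uM, 40 min room temperature, stopped and read Ex 365/Em 440 for AC50.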
`O=C(O)[C@H](Cc1ccccc1)N1C(=O)c2ccccc2C1=O`: the Potency was above 11.4 µM.

Take `COC(=O)c1cc(=O)[nH]c(=O)[nH]1`: the Potency was above 11.4 µM.

Regarding `O=C1CCC[C@H]1C(=O)Nc1ccc2ccccc2c1`, the Potency was above 11.4 µM.

Regarding `COCCn1c(=O)cnc2cnc(N3CCNCC3)nc21`, the Potency is above 11.4 µM.

Regarding `N[C@@H](CNO)C(=O)O`, the Potency was above 11.4 µM.

In the case of `C[C@@H](SCc1ccccc1)C(=O)O`, the Potency is above 11.4 µM.

On to `C[N+](C)(C)CC(=O)N/N=C\c1c(O)ccc2ccccc12`, for which the Potency was above 11.4 µM.

`O=C(O)CCn1cnc2c(=S)nc[nH]c21`: the Potency is above 11.4 µM.

On to `CCOC(=O)c1c(O)[nH]c(=O)c(CC)c1C`, for which the Potency was above 11.4 µM.

In the case of `Nc1ccc(Cc2ccc(N)c(C(=O)O)c2)cc1C(=O)O`, the Potency is above 11.4 µM.

`O=S(=O)(c1ccccc1)N1CCN(S(=O)(=O)c2ccccc2)c2ccccc21`: the Potency is above 11.4 µM.

In the case of `CN1[C@@H](c2ccccc2)CC(=NO)C[C@H]1c1ccccc1`, the Potency is above 11.4 µM.

On to `CC(C)[C@@H](C(=O)O)N1C(=O)c2ccccc2C1=O`, for which the Potency is above 11.4 µM.

As for `O=c1c2ccccc2c2ccccc2c(=O)n1-c1cc2c3ccccc3ccc2c2ccccc12`, the Potency was above 11.4 µM.

Turning to `O=C(O)c1cncc(C(=O)O)c1`, the Potency is above 11.4 µM.

As to `CC(C)=C[C@H]1[C@@H](COC(=O)c2cc3c(cc2Cl)OCO3)C1(C)C`, the Potency is above 11.4 µM.

Consider `O=C(O)CCCSc1nc2ccccc2s1`, for which the Potency was above 11.4 µM.

For `O=C(O)/C(Cc1cn[nH]n1)=N\O`, the Potency was above 11.4 µM.

With `O=C(O)C(=Cc1ccnc2ccccc12)C(=O)O`, the Potency was above 11.4 µM.

With `Cn1c(=O)c2c(ncn2CCSS(=O)(=O)O)n(C)c1=O`, the Potency is above 11.4 µM.

For the molecule `C=CCNS(=O)(=O)c1ncnc2nc[nH]c12`, the Potency was above 11.4 µM.

Take `CN1CCN(CCCNN)CC1`: the Potency is above 11.4 µM.

Regarding `c1ccc(CN2COc3c(ccc4c5c(ccc34)CN(Cc3ccccc3)CO5)C2)cc1`, the Potency was above 11.4 µM.

In the case of `CCCS(=O)(=O)O`, the Potency was above 11.4 µM.

As for `CC(=O)CSCc1ccccn1`, the Potency was above 11.4 µM.

Consider `CC(C)[C@H](Nc1ncnc2nc[nH]c12)C(=O)O`, for which the Potency is above 11.4 µM.

For the molecule `Nc1nc2c(ncn2[C@H]2CC[C@@H](CO)O2)c(=O)n1C(=O)c1ccccc1`, the Potency is above 11.4 µM.

Consider `CC1=C(/C=C\C(=O)O)C(C)(C)CCC1`, for which the Potency was above 11.4 µM.

Consider `C[n+]1cccc(/C=C\c2ccc3cccc(O)c3n2)c1`, for which the Potency is above 11.4 µM.

Regarding `COc1ccc(Br)c2c1C[C@H](C(=O)O)CC2`, the Potency is above 11.4 µM.

On to `COC(=O)c1cc(-c2ccc3ccccc3c2)[nH]c(=O)c1C#N`, for which the Potency was above 11.4 µM.

Consider `O=C(O)[C@H]1O[C@H]1C(=O)O`, for which the Potency was above 11.4 µM.

For the molecule `COc1cc(C(=O)O)c([N+](=O)[O-])c(OC)c1OC`, the Potency was above 11.4 µM.

As for `C[C@H](NCCN(C)C)[C@@H]1CCC2C3CCc4cc(O)ccc4[C@H]3CCC21C` (stereo not given in full), the Potency is above 11.4 µM.

With `O=C(O)/C(Cc1ccc([N+](=O)[O-])cc1)=N/O`, the Potency was above 11.4 µM.

`C(=N/Nc1ccccn1)/c1cccnc1`: the Potency was above 11.4 µM.

`CC1=NNC(=S)NCCCN2CCN(CCCNC(=S)NN=C(C)C=NNC(=S)NCCCN3CCN(CCCNC(=S)NN=C1)CC3)CC2`: the Potency is above 11.4 µM.

`CN(C)CCN1C(=O)CC[C@]2(C)C1=CC[C@@H]1[C@@H]2CC[C@]2(C)[C@H]1CC[C@]2(C)O`: the Potency was above 11.4 µM.

Turning to `Nc1ccccc1N=Nc1c(S(=O)(=O)O)cc2cc(S(=O)(=O)O)cc(O)c2c1O`, the Potency is above 11.4 µM.

As to `N#C[C@H](C(=O)O)C(c1c(Cl)cccc1Cl)[C@H](C#N)C(=O)O`, the Potency was above 11.4 µM.

System in another assay: not listed separately
Kind of assay: AP1 Signaling Pathway (AID 357).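 Note: ME-180 reporter cells stimulated with EGF at its EC50 level; % is set by controls: 0 for no effect and ±100 for the full control effect.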 The conditions noted are these: ME-180 (cervical carcinoma) AP-1-bla reporter, EGF-induced, beta-lactamase ratio, 5 h; at 7.69 µM (top of the series) unless noted. The method, boiled down:
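In this screen, ME-180 cells in Opti-MEM with 0.5% dialyzed FBS received EC50 EGF and compound titrations for 5 h. AP-1 reporter beta-lactamase was detected via CCF4 ratio, giving AC50 for positive and negative modulators.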
For the molecule `O=C(O)[C@H](Cc1ccccc1)N1C(=O)c2ccccc2C1=O`, the activity change, negative = inhibition was -3.82%.

Take `COC(=O)c1cc(=O)[nH]c(=O)[nH]1`: the activity change, negative = inhibition was 9.08%.

Turning to `O=C1CCC[C@H]1C(=O)Nc1ccc2ccccc2c1`, the activity change, negative = inhibition was 7.06%.

Regarding `COCCn1c(=O)cnc2cnc(N3CCNCC3)nc21`, the activity change, negative = inhibition is -9.65%.

With `N[C@@H](CNO)C(=O)O`, the activity change, negative = inhibition is 7.51%.

With `C[C@@H](SCc1ccccc1)C(=O)O`, the activity change, negative = inhibition is -4.75%.

As to `C[N+](C)(C)CC(=O)N/N=C\c1c(O)ccc2ccccc12`, the activity change, negative = inhibition was 3.17%.

As to `O=C(O)CCn1cnc2c(=S)nc[nH]c21`, the activity change, negative = inhibition is -2.08%.

Take `CCOC(=O)c1c(O)[nH]c(=O)c(CC)c1C`: the activity change, negative = inhibition was -5.14%.

`Nc1ccc(Cc2ccc(N)c(C(=O)O)c2)cc1C(=O)O`: the activity change, negative = inhibition was 12.6%.

Consider `O=S(=O)(c1ccccc1)N1CCN(S(=O)(=O)c2ccccc2)c2ccccc21`, for which the activity change, negative = inhibition was -16.4%.

`CN1[C@@H](c2ccccc2)CC(=NO)C[C@H]1c1ccccc1`: the activity change, negative = inhibition is 0.163%.

On to `CC(C)[C@@H](C(=O)O)N1C(=O)c2ccccc2C1=O`, for which the activity change, negative = inhibition is -2.02%.

`O=c1c2ccccc2c2ccccc2c(=O)n1-c1cc2c3ccccc3ccc2c2ccccc12`: the activity change, negative = inhibition is 13.5%.

For the molecule `O=C(O)c1cncc(C(=O)O)c1`, the activity change, negative = inhibition is 1.97%.

With `CC(C)=C[C@H]1[C@@H](COC(=O)c2cc3c(cc2Cl)OCO3)C1(C)C`, the activity change, negative = inhibition is 9.62%.

For `O=C(O)CCCSc1nc2ccccc2s1`, the activity change, negative = inhibition is 1.43%.

For `O=C(O)/C(Cc1cn[nH]n1)=N\O`, the activity change, negative = inhibition is 16.4%.

In the case of `O=C(O)C(=Cc1ccnc2ccccc12)C(=O)O`, the activity change, negative = inhibition was -3.98%.

For the molecule `Cn1c(=O)c2c(ncn2CCSS(=O)(=O)O)n(C)c1=O`, the activity change, negative = inhibition is -0.109%.

On to `C=CCNS(=O)(=O)c1ncnc2nc[nH]c12`, for which the activity change, negative = inhibition is -7.02%.

On to `CN1CCN(CCCNN)CC1`, for which the activity change, negative = inhibition is 3.15%.

Regarding `c1ccc(CN2COc3c(ccc4c5c(ccc34)CN(Cc3ccccc3)CO5)C2)cc1`, the activity change, negative = inhibition is -0.336%.

For `CCCS(=O)(=O)O`, the activity change, negative = inhibition was -5.23%.

For the molecule `CC(=O)CSCc1ccccn1`, the activity change, negative = inhibition is 4.51%.

Regarding `CC(C)[C@H](Nc1ncnc2nc[nH]c12)C(=O)O`, the activity change, negative = inhibition was 7.63%.

Regarding `Nc1nc2c(ncn2[C@H]2CC[C@@H](CO)O2)c(=O)n1C(=O)c1ccccc1`, the activity change, negative = inhibition was 5.69%.

`CC1=C(/C=C\C(=O)O)C(C)(C)CCC1`: the activity change, negative = inhibition is 4.18%.

`C[n+]1cccc(/C=C\c2ccc3cccc(O)c3n2)c1`: the activity change, negative = inhibition was -0.115%.

With `COc1ccc(Br)c2c1C[C@H](C(=O)O)CC2`, the activity change, negative = inhibition was 12.4%.

For the molecule `COC(=O)c1cc(-c2ccc3ccccc3c2)[nH]c(=O)c1C#N`, the activity change, negative = inhibition is -3.94%.

In the case of `O=C(O)[C@H]1O[C@H]1C(=O)O`, the activity change, negative = inhibition was 7.85%.

As to `COc1cc(C(=O)O)c([N+](=O)[O-])c(OC)c1OC`, the activity change, negative = inhibition is 4.41%.

As for `C[C@H](NCCN(C)C)[C@@H]1CCC2C3CCc4cc(O)ccc4[C@H]3CCC21C` (stereo not given in full), the activity change, negative = inhibition was 3.21%.

As for `O=C(O)/C(Cc1ccc([N+](=O)[O-])cc1)=N/O`, the activity change, negative = inhibition is 3.45%.

As to `C(=N/Nc1ccccn1)/c1cccnc1`, the activity change, negative = inhibition is 3.9%.

For the molecule `CC1=NNC(=S)NCCCN2CCN(CCCNC(=S)NN=C(C)C=NNC(=S)NCCCN3CCN(CCCNC(=S)NN=C1)CC3)CC2`, the activity change, negative = inhibition was 4.7%.

Turning to `CN(C)CCN1C(=O)CC[C@]2(C)C1=CC[C@@H]1[C@@H]2CC[C@]2(C)[C@H]1CC[C@]2(C)O`, the activity change, negative = inhibition was 3.79%.

With `Nc1ccccc1N=Nc1c(S(=O)(=O)O)cc2cc(S(=O)(=O)O)cc(O)c2c1O`, the activity change, negative = inhibition is -8.99%.

Regarding `N#C[C@H](C(=O)O)C(c1c(Cl)cccc1Cl)[C@H](C#N)C(=O)O`, the activity change, negative = inhibition is 1.46%.
